HPGD block = inhibitors of human 15-hydroxyprostaglandin dehydrogenase (HPGD); purified HPGD, NADH fluorescence kinetic, PGE2 substrate; P15428; 150,000 compounds, 4.3% hits; Potency, µM, for inactives: top-dose activity change, negative = inhibition, usual class: inhibitors; further: potency means the concentration at half of the fitted maximal effect
Target sequence (P15428 whole entry, looked up): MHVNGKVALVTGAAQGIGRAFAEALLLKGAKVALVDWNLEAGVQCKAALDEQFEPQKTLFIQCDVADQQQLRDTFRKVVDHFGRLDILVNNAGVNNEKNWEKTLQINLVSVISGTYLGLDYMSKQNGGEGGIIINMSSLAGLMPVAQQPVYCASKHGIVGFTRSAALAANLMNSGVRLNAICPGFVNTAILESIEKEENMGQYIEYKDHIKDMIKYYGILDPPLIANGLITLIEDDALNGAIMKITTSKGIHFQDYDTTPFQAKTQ
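NADH formation kinetics: reaction with 30 uM PGE2 and 1 mM NAD+ (final), 20 nM enzyme, Tris-HCl pH 8 with Tween 20, after 15 min compound preincubation at room temperature. Fluorescence change, last versus first of five reads.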
ALDH1A1 inh = inhibitors of human aldehyde dehydrogenase 1A1 | P00352 | Potency, µM (highest dose often 75.3 µM), for inactives: top-dose activity, negative = inhibition, actives largely listed as inhibitors | Purified ALDH1A1, NADH fluorescence, propionaldehyde substrate | AID 1030 | 220,000 compounds, 7.3% hits;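 further: potency means the concentration at half of the fitted maximal effect; plate controls were no enzyme wells and a reference inhibitor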
IMPase inh = membrane-permeable compound that blocks inositol monophosphatase; 120,000 tested, under 10 active; CHO-M1 cells, IP1 accumulation, HTRF TR-FRET ratio; P97697; AID 901; inhibition (IP1 accumulation), % at 46.1 µM; active means well fitted curve in the direction sought with a large enough effect in the signal ratio, not every such curve was filed as active; inconclusive means small, poorly fitted or top-dose-only effect, or a change in a side signal; inactive means no such curve, though single readings can be large or run the other way; the % refers to the signal ratio;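 further: cells stimulated with carbachol in lithium chloride buffer; plate controls were DMSO basal wells for no effect and reference inhibitor wells for full effect; higher means more IMPase inhibition seen as more IP1 and lower FRET ratio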
Target sequence (P97697 whole entry, looked up): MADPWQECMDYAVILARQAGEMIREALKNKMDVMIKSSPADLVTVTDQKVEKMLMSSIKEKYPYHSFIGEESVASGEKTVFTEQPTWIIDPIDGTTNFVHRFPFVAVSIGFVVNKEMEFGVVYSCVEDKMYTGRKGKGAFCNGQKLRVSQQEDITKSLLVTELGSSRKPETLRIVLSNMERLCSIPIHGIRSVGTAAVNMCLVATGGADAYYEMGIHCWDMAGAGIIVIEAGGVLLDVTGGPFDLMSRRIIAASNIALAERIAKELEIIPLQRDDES
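Cellular IMPase inhibition is scored as a rise in cytosolic IP1, detected by competitive TR-FRET between d2-labelled IP1 and a europium anti-IP1 antibody. M1-expressing CHO cells were stimulated with carbachol for 30 min at 37C, with lithium (50 mM LiCl) present in the buffer.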
Numbers without * were called inactive; ? = inconclusive; · = no result shown; [ ] = remark or other dose. Compounds with a hit are over-represented: about 9% of the library has one in this group of screens. Unless noted, the call rests on the fitted dose curve; in most records, active means well fitted inhibition curve with a large enough effect (not every such curve was filed as active); inconclusive means small, poorly fitted or top-dose-only effect, or another doubt; inactive means no such curve, though single readings can be large or run the other way. Unless noted, on the % scale 0 is the no-effect control and ±100 the full control effect.

SMILES	HPGD block	ALDH1A1 inh	IMPase inh
C/C(=C(\C#N)C(=O)NC1CCCCC1)N(C)C	15.8µM*	-8.2%	-5.3
COc1cc(-n2c(C)nc3cc(C(=O)N4CCOCC4)ccc32)cc(OC)c1OC	31.6µM*	2.0%	4.5
CC12CN3CC(C)(CN(C1)C3c1ccc3c(c1)OCO3)C2 (stereo not given)	·	-9.3%	·
CC(=O)N[C@H](c1ccccc1)[C@@]1(C)C[C@@H]1[C@@H](C)C(=O)Nc1ccc2ccccc2c1	-6.3%	?	·
N#Cc1ccc(CN2CCC3(CCNCC3)CC2)cc1	-2.7%	-6.2%	·
N#Cc1cccc(-c2cc(-n3ccnc3)ncn2)c1	-12.1%	-12.9%	·
Cn1c(=O)c2c(nc(CN3CCN(CCO)CC3)n2Cc2cccc3ccccc23)n(C)c1=O	-2.1%	4.47µM*	1.5
CCCCNC(=O)c1ccc2c(SCC(=O)O)c3c(nc2c1)CCCC3	12.6µM*	?	·
O=C(CCN1C(=O)S/C(=C\c2cccs2)C1=O)NC1=NCCS1	-16.6%	?	·
CSc1nc2sc3c(c2c(=O)n1Cc1ccccc1)CCC(C(C)(C)C)C3 (stereo not given)	·	·	7.3
c1ccc(-c2csc(-n3cnnn3)n2)cc1	-17.2%	-4.9%	-2.3
CCn1nnnc1-c1ccc(OC)c(S(=O)(=O)Nc2ccc(OC)cc2)c1	-16.4%	0.112µM*	-5.4
Cc1ccc(CN2C(=O)C[C@@H](NS(=O)(=O)c3ccc4ccccc4c3)C/C=C\C2c2ccc(C)cc2)cc1 (stereo not given in full)	-6.7%	22.4µM*	·
CCCCOC(=O)c1[nH]c2c(c1C)C(=O)CC(c1cc(OC)c(OC)c(OC)c1)C2 (stereo not given)	-3.7%	5.01µM*	2.3
CSc1nnc(-c2ccccc2N=Cc2c(C)[nH]n(-c3ccc4ccccc4c3)c2=O)c(=O)[nH]1	17.8µM*	?	2.4
CCN1C(=O)/C(=C/c2cccs2)N(C)C1=S	-21.7%	?	7.6
Cc1cccc(NC(=S)N2CCN(Cc3ccccc3)CC2)c1C	·	?	21.0
COc1ccc(N=Cc2nc(-c3ccccc3)oc2OC(=O)c2ccccc2)cc1	22.4µM*	?	·
COc1cc(NC(=O)CCN2CCN(c3ccccc3F)CC2)cc(OC)c1	-4.8%	-7.5%	-15.1
C/C(CCC(=O)OC[C@@H]1O[C@H](C#Cc2ccccc2)C=C[C@@H]1Oc1ccc(C)cc1)=N/O[C@@H](C)c1cn([C@H](CO)Cc2ccccc2)nn1	·	-5.8%[13.5 µM]	·
COc1ccnc(-n2cccc2/C=N/O)c1C#N	·	-3.8%	·
Cc1ccc(S(=O)(=O)c2cc(C#N)c(=O)[nH]c2N)cc1	-9.7%	-0.6%	-0.5
COC(=O)/C(=C/c1ccco1)NC(=O)c1ccccc1	-8.8%	-3.0%	·
CCc1ccc(C(=O)NC(CCSC)C(=O)OC)cc1 (stereo not given)	·	3.1%	·
COc1ccc(NC(=O)c2ccc3c(SCC(=O)O)c4c(nc3c2)CCCC4)c(OC)c1	·	7.94µM*	·
SMILES	HPGD block	ALDH1A1 inh	IMPase inh
COc1ccccc1/C=C/C=N/NC(=O)c1cc(-c2ccc(C)o2)[nH]n1	·	-5.5%	·
O=C(O)c1ccc(C(=O)Nc2cccc3ccccc23)c(C(=O)O)c1	-25.1%	-18.9%[13.5 µM]	·
O=C(O)[C@@H]1[C@@H]2C[C@H]3c4[nH]c5ccccc5c4CCN3C[C@@H]2CC[C@@H]1O	-25.7%	-3.3%[20.9 µM]	6.0[20.6 µM]
O=C(CCCCCN1C(=O)c2ccccc2C1=O)Nc1nccs1	7.08µM*	-0.8%	-4.7
CC1CCC2(CC1)NC(=O)N(CC(=O)Nc1ccccc1-c1ccccc1)C2=O (stereo not given)	·	12.1%	·
Cc1ccc(C(=O)Nc2nnc(-c3ccco3)o2)cc1	-8.5%	7.2%	·
CCOC(=O)c1c(CC(C)C)csc1/N=C/C1C(=O)CCCC1=O	·	11.2µM*	·
CCCn1c(N)c(C(c2ccc(C(=O)OC)cc2)N2CCN(c3ccccc3)CC2)c(=O)[nH]c1=O (stereo not given)	-19.3%	?	-3.1
O=C(Nc1ccc2c(c1)OCO2)C1Cc2ccccc2CN1S(=O)(=O)c1cccs1 (stereo not given)	-9.8%	-10.4%	10.1
CCCCCOc1ccccc1C(=O)NCCC(=O)O	-17.1%	3.1%	6.2
O=S(=O)(c1cc(Cl)ccc1Cl)N1CC2CCCN2c2ccc(C(F)(F)F)cc21 (stereo not given)	-8.9%	2.0%	24.5
COc1cc(OC)cc(C(=O)NCC(=O)N2CCCCC2)c1	-12.0%	12.5%	4.9
CCCOC(=O)c1c(NC(=O)c2cc3ccccc3c(=O)o2)sc2c1CCC(C)C2 (stereo not given)	·	·	1.4
O=C1CC(N2CCC(c3nc4ccccc4o3)CC2)C(=O)N1c1cc(Cl)cc(Cl)c1 (stereo not given)	-17.0%	3.98µM*	16.5
COc1ccc(NC(=O)C2(c3ccc(NC(=O)c4ccc(C)cc4)cc3)CCCC2)cc1	?	-8.3%	-2.3
COc1ccc(/C=C/c2nnc(NC(=O)COc3ccc(C)cc3)s2)cc1	?	?	6.5
CCOc1ccc(/C=N/NC2=NCCCCC2)cc1	·	-3.5%	·
Cc1ccccc1-c1nn2c(-c3ccccc3)nnc2s1	28.2µM*	?	10.7
Cc1ccc(-c2cc(C(=O)NCc3ccccn3)c3ccccc3n2)cc1	?	?	-3.1[1.84 µM]
Cc1cccc(-n2c3nc(=O)[nH]c(=O)c-3cc3c(Cl)cccc32)c1C	·	·	-5.4
COC(=O)N1CCC2(CCN(Cc3ccccc3OC)CC2)CC1	-5.4%	4.5%	·
CC(=O)c1c(C)nn(CC(O)COc2ccc3ccccc3c2)c1C (stereo not given)	·	3.3%	·
Nc1nc(SCc2ccc([N+](=O)[O-])cc2)c2ncn([C@@H]3O[C@@H](CO)[C@@H](O)[C@H]3O)c2n1	·	·	7.3
O=C(O)C(CC1CCCCC1)N1CCS(=O)(=O)CC1 (stereo not given)	·	5.3%	·
Cc1ccc(N2NC(=O)/C(=C/c3ccc(-c4ccc(Cl)c(C(=O)O)c4)o3)C2=O)cc1	·	8.91µM*	·
SMILES	HPGD block	ALDH1A1 inh	IMPase inh
CCCc1cc(C(N)=O)c(NC(=O)c2ccoc2C)s1	?	17.8µM*	8.1
CSc1nc(NC2CCCC2)c([N+](=O)[O-])c(NC2CCCC2)n1	-0.7%	-8.6%	8.9
COc1cc(C(F)(F)F)c(C(=O)NCc2cccc(Cl)c2)cn1	·	-7.6%	·
COC(=O)c1sc(N)c(C(=O)OC)c1COC(=O)CCNS(=O)(=O)c1ccc(C)cc1	-20.5%	-7.6%	·
CC(C)(CO)[C@H](O)C(=O)NCCCO	-8.3%	13.6%[20.9 µM]	-13.8[20.6 µM]
COC(CNC(=O)c1cc(C(=O)c2c(-c3c(Cl)cccc3Cl)noc2C)c[nH]1)OC	-21.9%	10µM*	5.6
Cc1cc2cc(CN(Cc3cccs3)S(=O)(=O)c3ccc4c(c3)OCCO4)c(=O)[nH]c2cc1C	-9.5%	0.0%	-16.4
COc1cc2[nH]c(=S)n(Cc3ccccc3)c(=O)c2cc1OC	·	4.47µM*	·
CCOC(=O)N1CCN(S(=O)(=O)c2ccc(C)c([N+](=O)[O-])c2)CC1	·	6.6%	·
Cc1cccc(-n2c(C)cc(/C=C3/C(=N)N4C(c5ccccc5)=CSC4=NC3=O)c2C)c1	-25.3%	3.9%	·
CCCCC[C@H](O)/C=C/[C@@H]1[C@H]2C/C(=C/CCCC(=O)O)O[C@H]2C[C@H]1O	-14.6%	21.2%	·
O=C(Cc1c(Cl)cccc1Cl)OCC(=O)N1CCN(C(=O)c2ccco2)CC1	·	31.6µM*	·
CCOc1ccccc1Nc1ccc(C(=O)O)cc1NC(C)=O	22.4µM*	?	2.1
CCOC(=O)C1=NN(C(C)=O)C2(CC(=O)N(c3cc(C)cc(C)c3)C2=O)C1 (stereo not given)	-5.9%	7.5%	·
COC(=O)c1n[nH]n(-c2cc(Cl)cc(Cl)c2)c1=O	·	10µM*	·

Assay outcomes as filed in PubChem.
